This experiment relates to T1, DRAK1.
T1 construct: gene STK17A
The conditions noted are these: concentration: 1 μM, replicates: in singlicate; n = 1.
In the case of `CN1C(=O)C(Nc2cc(Cl)c(O)c(Cl)c2)=C(c2ccc(Cl)cc2)C1=O` [SB-404321], the “%Inh” value came to 0%.

For `CCC(=O)c1c(-c2ccccc2)c2cc(Cl)ccc2c(=O)n1Cc1cc(C(=O)NC2CC2)n(C)n1`, the “%Inh” value was 0%.

For `COc1cccc(C2=C(Nc3cccc(C(=O)O)c3)C(=O)NC2=O)c1` [SB-390770], the “%Inh” value is given as 0%. With `O=C(Nc1ccc2c(c1)OCO2)NC1CCN(c2ccnc(NCc3ccc(F)cc3)n2)CC1` [GSK1379859], the “%Inh” value amounted to 6%. As for `COc1cc2nccc(Nc3cccc(Oc4ccccc4)c3)c2cc1OC.Cl` [GW284543], the “%Inh” value is 2%. For `COc1cc(Nc2nccc(N3CCC(NC(=O)C(C)c4ccc(Cl)cc4)C3)n2)cc(OC)c1OC` (stereo not drawn) [GSK1379757], the “%Inh” value is 0%.

As for `Cc1ccccc1COc1cc(-n2cnc3cc(Cl)ccc32)sc1C(N)=O` [GW813349], the “%Inh” value was 0%.

With `CCC(=O)c1c(-c2ccccc2)c2cc(Cl)ccc2c(=O)n1Cc1cc(S(C)(=O)=O)n(CCC(C)(C)O)n1`, the “%Inh” value was 14%. Turning to `Cc1nn2c(=O)cc(N3CCOCC3)nc2n1Cc1cccc(Cl)c1Cl` [GSK2342769], the “%Inh” value is reported as 0%. Turning to `COc1ccc(Nc2nccc(N3CCC(NS(=O)(=O)c4ccc(NC(C)=O)cc4)C3)n2)cc1` (stereo not drawn) [GSK1379729], the “%Inh” value is recorded as 0%.

With `Cc1cccc(-c2nc(Nc3ccc4c(cnn4C)c3)c3ccccc3n2)n1` [GW876731], the “%Inh” value is 7%. In the case of `C[C@@H]1CC[C@H](C(=O)NC2CCCCC2)CN1c1cc(-c2ccc3c(N)n[nH]c3c2)nc(N)n1` [GSK2291363] it was 20%.

(Values after article PMC5540273 (PLoS ONE, 2017).)
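Note: KINOMEscan kinase panel screen.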
